Hits are enriched below; roughly 3.6% of the tested compounds scored in any of these assays.
mHTT CaM bind – mHTT-calmodulin interaction abrogation | inhibition, % at 15 µM | AlphaScreen His-mHTT/GST-CaM binding, luminescence | P42858 | AID 1671202 | 190,000 tested, 3.6% active;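 further: 0% = both proteins with DMSO and 100% = one protein alone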
Target sequence (P42858 whole entry, looked up, stated change not applied): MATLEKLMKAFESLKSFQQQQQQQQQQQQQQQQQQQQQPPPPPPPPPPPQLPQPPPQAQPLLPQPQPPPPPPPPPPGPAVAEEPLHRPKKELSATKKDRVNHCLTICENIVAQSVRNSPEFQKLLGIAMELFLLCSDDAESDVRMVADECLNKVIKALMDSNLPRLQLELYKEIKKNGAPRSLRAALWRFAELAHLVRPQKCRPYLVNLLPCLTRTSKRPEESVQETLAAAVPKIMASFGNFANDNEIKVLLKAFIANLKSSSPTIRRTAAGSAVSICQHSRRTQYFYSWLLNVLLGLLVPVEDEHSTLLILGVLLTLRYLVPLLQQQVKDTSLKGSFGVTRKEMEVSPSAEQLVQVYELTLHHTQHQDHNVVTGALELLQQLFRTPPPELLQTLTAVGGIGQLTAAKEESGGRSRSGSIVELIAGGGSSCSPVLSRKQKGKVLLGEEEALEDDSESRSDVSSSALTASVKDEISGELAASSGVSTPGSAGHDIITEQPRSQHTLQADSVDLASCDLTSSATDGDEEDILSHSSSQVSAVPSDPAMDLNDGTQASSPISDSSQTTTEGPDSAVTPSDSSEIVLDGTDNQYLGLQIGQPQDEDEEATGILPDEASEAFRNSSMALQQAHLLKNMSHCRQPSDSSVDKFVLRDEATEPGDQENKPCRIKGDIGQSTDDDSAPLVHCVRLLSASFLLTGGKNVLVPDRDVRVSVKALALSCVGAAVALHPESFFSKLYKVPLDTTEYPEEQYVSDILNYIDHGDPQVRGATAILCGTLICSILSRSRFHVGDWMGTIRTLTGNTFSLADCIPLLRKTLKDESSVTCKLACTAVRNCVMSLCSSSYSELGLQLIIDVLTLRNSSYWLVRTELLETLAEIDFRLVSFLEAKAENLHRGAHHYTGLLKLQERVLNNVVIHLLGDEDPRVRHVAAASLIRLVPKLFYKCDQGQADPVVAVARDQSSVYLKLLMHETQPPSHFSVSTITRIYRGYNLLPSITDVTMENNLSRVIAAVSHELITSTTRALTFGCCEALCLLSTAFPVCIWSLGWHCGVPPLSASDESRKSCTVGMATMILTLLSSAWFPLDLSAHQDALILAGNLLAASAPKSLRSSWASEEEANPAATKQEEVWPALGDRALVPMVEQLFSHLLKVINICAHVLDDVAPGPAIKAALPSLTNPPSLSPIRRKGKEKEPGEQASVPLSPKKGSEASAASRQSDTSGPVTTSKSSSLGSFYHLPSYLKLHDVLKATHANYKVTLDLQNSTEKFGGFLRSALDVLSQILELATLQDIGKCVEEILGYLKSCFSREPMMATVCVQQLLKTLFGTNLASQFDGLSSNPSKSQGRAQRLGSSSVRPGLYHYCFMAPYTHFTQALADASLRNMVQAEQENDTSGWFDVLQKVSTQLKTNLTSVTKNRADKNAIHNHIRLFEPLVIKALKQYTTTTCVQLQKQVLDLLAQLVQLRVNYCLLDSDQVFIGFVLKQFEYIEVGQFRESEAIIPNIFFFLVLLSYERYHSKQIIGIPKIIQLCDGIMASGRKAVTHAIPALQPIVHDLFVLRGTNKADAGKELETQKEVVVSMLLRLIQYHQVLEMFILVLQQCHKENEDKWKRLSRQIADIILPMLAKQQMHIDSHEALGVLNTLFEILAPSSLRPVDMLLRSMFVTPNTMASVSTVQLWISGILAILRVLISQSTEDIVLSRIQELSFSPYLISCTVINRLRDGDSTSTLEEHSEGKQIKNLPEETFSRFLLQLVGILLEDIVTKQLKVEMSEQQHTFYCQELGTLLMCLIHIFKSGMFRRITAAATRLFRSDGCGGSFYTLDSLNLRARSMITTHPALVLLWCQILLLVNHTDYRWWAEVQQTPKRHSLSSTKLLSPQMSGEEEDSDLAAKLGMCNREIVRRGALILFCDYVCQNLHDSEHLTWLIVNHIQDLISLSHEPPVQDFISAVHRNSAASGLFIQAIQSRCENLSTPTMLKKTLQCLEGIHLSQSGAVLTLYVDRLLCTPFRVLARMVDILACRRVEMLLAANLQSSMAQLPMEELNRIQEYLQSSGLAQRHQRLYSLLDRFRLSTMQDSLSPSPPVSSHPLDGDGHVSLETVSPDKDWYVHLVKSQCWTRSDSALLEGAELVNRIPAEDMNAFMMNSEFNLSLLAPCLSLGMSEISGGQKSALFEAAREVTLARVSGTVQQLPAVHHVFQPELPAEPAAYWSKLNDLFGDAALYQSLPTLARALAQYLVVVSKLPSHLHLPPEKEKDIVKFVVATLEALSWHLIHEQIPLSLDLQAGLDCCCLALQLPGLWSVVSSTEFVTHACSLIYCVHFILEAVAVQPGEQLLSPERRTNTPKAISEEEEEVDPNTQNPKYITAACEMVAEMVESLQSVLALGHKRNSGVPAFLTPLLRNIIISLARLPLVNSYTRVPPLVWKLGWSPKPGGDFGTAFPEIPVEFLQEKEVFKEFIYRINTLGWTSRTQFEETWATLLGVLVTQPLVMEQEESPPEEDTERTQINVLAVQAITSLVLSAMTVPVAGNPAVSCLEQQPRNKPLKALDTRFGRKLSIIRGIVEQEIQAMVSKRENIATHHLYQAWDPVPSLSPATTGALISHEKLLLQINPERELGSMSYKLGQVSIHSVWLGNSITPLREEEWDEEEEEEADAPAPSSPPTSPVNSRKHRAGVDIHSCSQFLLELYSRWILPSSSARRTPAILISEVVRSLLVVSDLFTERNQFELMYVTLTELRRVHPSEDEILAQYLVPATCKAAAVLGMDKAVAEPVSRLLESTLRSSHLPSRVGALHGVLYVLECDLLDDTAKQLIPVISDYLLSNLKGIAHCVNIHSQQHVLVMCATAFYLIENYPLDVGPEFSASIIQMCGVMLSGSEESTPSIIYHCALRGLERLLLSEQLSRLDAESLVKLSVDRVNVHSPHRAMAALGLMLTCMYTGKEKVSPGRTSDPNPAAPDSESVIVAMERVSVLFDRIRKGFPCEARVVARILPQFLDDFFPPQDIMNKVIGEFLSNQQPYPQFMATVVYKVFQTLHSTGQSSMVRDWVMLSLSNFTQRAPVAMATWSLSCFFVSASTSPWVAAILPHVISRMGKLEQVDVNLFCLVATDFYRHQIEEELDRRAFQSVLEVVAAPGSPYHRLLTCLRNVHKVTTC
Pf apPOL inh – Pf-apPOL DNA polymerase inhibition | Recombinant Pf-apPOL, molecular beacon fluorescence, 1.5 h | inhibition, % at 10 µM | 210,000 tested, 0.25% active
* = called active by the depositor; / = not tested or not shown; ! = a repeat was not active. No stated cut-off is given here; in the data, active means inhibition above about 50%; inactive means the rest.

SMILES | mHTT CaM bind | Pf apPOL inh
CNC(=O)c1n[nH]c2c1CN(C(C)(C)C)CC2 | -7 | 0
CCc1ccc(NC(=O)c2ccc(-n3nc(N4CCCC4)ccc3=O)cc2)cc1 | 0 | -5
O=C(CNCCO)Nc1sc2c(c1C(=O)Nc1ccc(Br)cc1)CCC2 | 66* | -1
O=C(CSc1nnnn1-c1ccccc1)Nc1ccc(Cl)cc1Cl | -3 | -4
O=C(C1CCCCC1)N1CCC(CCOc2ccccc2F)CC1 | -30 | -5
CC(=O)Nc1ccc(S[C@@H](CCN2CC[C@H](C(C)(C)C)CCC2=O)c2ccccc2)cc1 | 61* | -1
O=C(Nc1cccc(Cl)c1)Nc1cccc2cccnc12 | -2 | -5
COc1cccc(C(=O)CC2c3c(c(Br)c4c(c3OC)OCO4)CCN2C)c1 (configuration not stated) | / | -19
CC1(C)CC(NC(=O)c2ccc([N+](=O)[O-])cc2)CC(C)(C)N1O | -1 | -1
CCOC(=O)c1ccc(Oc2c(C)oc3c(CN4CCCCC4C)c(O)ccc3c2=O)cc1 (configuration not stated) | 8 | -7
COc1ccc(C2CC(=O)c3c(O)cc(O)cc3O2)cc1O (configuration not stated) | / | 0
CN(CCc1ccccn1)C(=O)c1cn(-c2ccc(Cl)cc2)c(=O)c2ccccc12 | -6 | -7
COc1cc(/C=C2\C(=O)NN(c3ccccc3)C2=O)cc(Cl)c1OC | 28 | -1
O=C(NC1CCCCC1)c1ccc(S(=O)(=O)N2CCCC2)cc1 | 1 | -4
COc1ccc(CN2COc3ccc4c(c3C2)OC(=Cc2cccc(OC)c2OC)C4=O)cc1OC | -3 | -6
COc1ccc(Cl)cc1NC(=O)C1CC(=O)N(CCc2c[nH]c3ccc(C)cc23)C1 (configuration not stated) | 75* | 0
Cc1ccc(C2=NC3(CCN(CC(=O)NCc4ccc(Cl)cc4)CC3)NC2=O)cc1 | 42 | 2
CCc1ccc(NC(=O)N2CCCC2c2nc(-c3cccc(OC)c3)no2)cc1 (configuration not stated) | 18 | -2
O=C(Nc1c2c(nn1-c1ccc(F)cc1)CS(=O)(=O)C2)c1ccc(Cl)cc1Cl | 16 | -3
COc1cc2c(cc1OC)C(c1cccc(Cl)c1Cl)CC(=O)N2 (configuration not stated) | 9 | -5
CN1CCOc2ccc(NC(=O)Cc3cccs3)cc2C1=O | -3 | 13
Cc1cc(C)cc(N=C2NC(=O)/C(=C/c3ccco3)S2)c1 | 79* | 2
CNc1ccc(C(=O)Nc2nc(C(C)(C)C)cs2)cc1[N+](=O)[O-] | 7 | -11
O=C(CC1CCN(C(=O)C2CCCCC2)CC1)NCc1ccccc1 | -1 | -2
CCOc1cc(/C=C2/SC(=O)NC2=O)cc([N+](=O)[O-])c1O | 28 | -2
SMILES | mHTT CaM bind | Pf apPOL inh
CC1C=C[C@@H]2[C@H](C1)C(=O)N(Cc1ccccc1)[C@H]2c1ccccc1Br (some centres not stated) | 39 | -4
C=CCc1cc(OC)ccc1OCCOCCn1ccnc1 | 4 | -1
O=C1CN=C2c3ccccc3N=C(SCc3cccc([N+](=O)[O-])c3)N12 | 6 | -1
COCCNC(=O)c1cnn2c1NC(c1ccc(Br)cc1)CC2C(F)(F)F (configuration not stated) | 6 | -5
Cc1noc(C)c1CC(=O)N1CCCn2cc(-c3ccccc3)nc21 | 53* | 6
COc1nccnc1NC1CCN(C(=O)c2sccc2C)CC1 | 2 | -3
COc1ccc(OC)c(Nc2ncc3c(n2)CCN(Cc2cccc(OC)c2OC)C3)c1 | 47 | -3
CCn1cc(-c2ccc(F)cc2)cc1C(=O)NCCOC | 21 | -11
Cc1ccc(CNC(=O)C2CCCN(c3nnc4ccc(Cl)cn34)C2)o1 (configuration not stated) | 23 | 1
COc1ccc(-c2nnc(N3CCC(C(=O)N4CCCN(C)CC4)CC3)o2)cc1 | 5 | -3
COc1ccc(/C=C2/C(=O)ON=C2C)cc1Br | 14 | -12
CCN(CC)c1ccc(/C=C2\N=C(c3cccc([N+](=O)[O-])c3)OC2=O)cc1 | 9 | -13
COc1cccc(NC(c2ccccn2)c2ccc3cccnc3c2O)c1 (configuration not stated) | 99* | -6
Cc1nc2c(SCC(=O)NCc3ccco3)nnc(-c3ccccc3)c2s1 | 53* | 40
CSCCC(C(O)=C(C#N)c1nc2ccccc2[nH]1)N1C(=O)c2ccccc2C1=O (configuration not stated) | 67* | -1
CN(C)c1ccc(C2(c3ccc(N(C)C)cc3)OC(=O)c3ccccc32)cc1 | 86* | 1
COc1ccccc1NC(=O)c1cccc2c1C(=O)c1ccccc1-2 | 21 | -2
CCOc1ccccc1NC(=O)c1c(NCc2cccnc2)sc2c1CCCCC2 | 80* | -17
Cc1cc(Cl)ccc1OC(C)C(=O)N1CCN(c2ccc([N+](=O)[O-])cc2)CC1 (configuration not stated) | 3 | 55*
COc1cc(C2C=C(c3cccc(NC(C)=O)c3)Nc3ncnn32)cc(OC)c1OC (configuration not stated) | -3 | 61*
Oc1ccc(-c2csc(-c3c[nH]c4ccccc34)n2)cc1O | 99* | 8
N#CC1=C(N)Oc2n[nH]c(-c3ccccn3)c2C1c1ccc2c(c1)OCO2 (configuration not stated) | 62* | 10
O=[N+]([O-])/C=C/c1ccc(-c2ccc(Cl)cc2)o1 | 84* | 4
COc1ccc(OCc2ccccc2)c(C=O)c1 | -29 | -35
CCc1ccc(C2N(c3cc(Cl)ccc3OC)C(=O)C3CCCN32)cc1 (configuration not stated) | 33 | -3
SMILES | mHTT CaM bind | Pf apPOL inh
COc1cc(CN2CCN(c3cccc(C)c3C)CC2)cc(OC)c1OC | -5 | 0
COc1ccc2c(c1)C(C)=CC(C)(C)N2 | 94*! | -4
CCN1c2cc(C)ccc2-n2cccc2C12CCN(C(=O)Nc1ccc(C)cc1)CC2 | 44 | -6
N#Cc1c(NC(=O)/C=C/C(=O)O)sc2c1CCC2 | -1 | /
CCNC(=O)N1CC(C(=O)NC2CC2)CCC1c1ccc(F)c(C)c1 (configuration not stated) | -3 | -1
O=C1CC(c2cccs2)CC2=C1C(c1ccc(Cl)cc1)Nc1ccccc1N2 (configuration not stated) | 33 | -21
O=C(Nc1c(Cc2ccccc2)nc2ccccn12)C(Cl)Cl | 44 | 22
O=C(Nc1c2c(nn1-c1ccc(F)cc1)CSC2)c1ccc(Br)o1 | 58* | -11
CCC(CC)C(=O)Nc1c2c(nn1-c1cccc(Cl)c1)CS(=O)C2 (configuration not stated) | -5 | -3
CCN1C(=O)c2cccnc2Sc2cc(NC(=O)c3ccc(F)cc3F)ccc21 | 2 | -6
CC(=O)NC(c1cccc(Cl)c1)c1cc(Cl)c2cccnc2c1O (configuration not stated) | 100* | -3
CC1=NN(C(=O)c2cccc([N+](=O)[O-])c2)C(O)(c2ccc(Br)cc2)C1 (configuration not stated) | 66* | -4
COc1ccc(C(O)CN2CCN(c3ccc(F)cc3)CC2)cc1OC (configuration not stated) | 12 | -4
COc1ccc(/C=C/C(=O)Nc2nc3n(n2)C(c2ccccc2)C=C(c2ccccc2)N3)cc1 (configuration not stated) | 72* | -3
COc1ccc(NC(=O)c2sc3cc(C)ccc3c2Cl)cc1 | 1 | -3
Cn1c(/C=C/c2ccc([N+](=O)[O-])o2)nc2ccccc2c1=O | 3 | -4
COc1cccc(C2CC(c3ccc(Br)cc3)=NN2C(=O)c2ccncc2)c1OC (configuration not stated) | 61* | -5
COc1ccc(N2CCN(C(=O)CN(c3ccc(C)cc3)S(=O)(=O)c3ccccc3)CC2)cc1 | 20 | 6

Assay outcomes as filed in PubChem.
